Source: PubChem
An excerpt weighted towards active compounds, which were near 8.9% of everything screened.
HPGD block = HPGD (human) dehydrogenase inhibition. P15428. purified HPGD, NADH fluorescence kinetic, PGE2 substrate. Potency, µM, for inactives: at the highest dose activity change, negative = inhibition, actives largely listed as inhibitors. 4.3% of 150,000 active. AID 894; active = well fitted inhibition curve with a large enough effect, not every such curve was filed as active; inconclusive = small, poorly fitted or top-dose-only effect, or another doubt; inactive = no such curve, though single readings can be large or run the other way; note: potency is the fitted concentration of half-maximal effect
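20 nM HPGD preincubated 15 min at room temperature with compound in 50 mM Tris-HCl pH 8, 0.01% Tween 20. Started with 1 mM NAD+ and 30 uM prostaglandin E2; NADH fluorescence (360/450 nm) read 5 times over 30-s intervals, last minus first.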
ALOX12 inhib = 12-hLO (ALOX12) enzyme inhibition; P18054; purified 12-hLO, xylenol orange hydroperoxide absorbance; Potency, µM (titrated, usually from 57.1 µM), without a hit: at the highest dose activity change, negative = inhibition, usual class: inhibitors; 0.12% of 150,000 active; AID 1452; note: potency is the fitted concentration of half-maximal effect; nearly all actives have a fitted effect of over 55% in size
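150 nM 12hLO, 25 mM Hepes pH 7.0 + 0.01% Triton X-100; cpd preinc 15 min RT; 40 uM arachidonic acid, 30 min RT; Fe-XO 30 min; A573/A405 ratio as read-out.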
ALDH1A1 inh = ALDH1A1 (human) enzyme inhibition | Potency, µM (highest dose often 75.3 µM), for inactives: at the top dose activity, negative = inhibition, hits mostly inhibitors | Purified ALDH1A1, NADH fluorescence, propionaldehyde substrate | P00352 | 7.3% of 220,000 active | AID 1030; active = well fitted inhibition curve with a large enough effect, not every such curve was filed as active; inconclusive = small, poorly fitted or top-dose-only effect, or another doubt; inactive = no such curve, though single readings can be large or run the other way;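 note: potency is the fitted concentration of half-maximal effect; plate controls were no enzyme wells and a reference inhibitor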
NPSR antagonist = blocks cAMP signaling of the human neuropeptide S receptor | Q6W5P4 | CHO-NPSR cells, cAMP TR-FRET, antagonist mode | Potency, µM (doses to about 38.3 µM), without a hit: at the highest dose activity change, negative = inhibition, hits mostly inhibitors | 1% of 220,000 active; note: potency is the fitted concentration of half-maximal effect; nearly all actives have a fitted effect of over 50% in size
Target sequence (Q6W5P4 whole entry, looked up): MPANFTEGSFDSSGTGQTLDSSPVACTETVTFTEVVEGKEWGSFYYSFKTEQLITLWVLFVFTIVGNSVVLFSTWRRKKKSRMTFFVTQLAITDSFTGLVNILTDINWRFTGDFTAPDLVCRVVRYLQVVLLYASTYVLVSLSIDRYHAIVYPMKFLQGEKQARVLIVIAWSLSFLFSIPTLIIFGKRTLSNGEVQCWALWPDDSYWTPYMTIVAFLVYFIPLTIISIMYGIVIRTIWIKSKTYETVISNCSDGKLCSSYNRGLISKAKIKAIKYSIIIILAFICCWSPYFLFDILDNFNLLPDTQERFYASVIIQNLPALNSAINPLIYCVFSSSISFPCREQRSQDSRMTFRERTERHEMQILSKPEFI
IMPase Li cell = cell-permeable IMPase inhibitors with lithium potentiation | CHO-M1 cells, IP1 TR-FRET (IP-One), carbachol + lithium | Potency, µM (highest dose often 59.4 µM), without a hit: top-dose activity, negative = IMPase inhibition, most hits filed as inhibitors | 0.35% of 210,000 active;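 note: IP1 builds up when IMPase is blocked and the TR-FRET signal falls; potency is the fitted concentration of half-maximal effect; plate controls were basal vehicle for no effect and high inhibitor control for full effect; nearly all actives have a fitted effect of over 50% in size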
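IP1 accumulation measured by competitive TR-FRET in lysed CHO-M1 cells after 30 min compound exposure at 37C, with a small lithium addition to potentiate weak responses. Hill-equation AC50 from ratio and donor-channel data.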
IMPase inh = IMPase inhibition in cells; inhibition (IP1 accumulation), % at 46.1 µM; 120,000 tested, under 10 active; AID 901; CHO-M1 cells, IP1 accumulation, HTRF TR-FRET ratio; active = well fitted curve in the direction sought with a large enough effect in the signal ratio, not every such curve was filed as active; inconclusive = small, poorly fitted or top-dose-only effect, or a change in a side signal; inactive = no such curve, though single readings can be large or run the other way; the % refers to the signal ratio;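 note: cells stimulated with carbachol in lithium chloride buffer; plate controls were DMSO basal wells for no effect and reference inhibitor wells for full effect; higher means more IMPase inhibition seen as more IP1 and lower FRET ratio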
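Elevated IP1 in lysates lowers TR-FRET signal (665/620 ratio and 620 channel reported). Cells were CHO-M1, given carbachol (50 uM as added) plus 50mM LiCl, pH 7.4, 30 min, 37C; compounds titrated up to 46 uM; AC50 by Hill equation.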
An asterisk follows results filed as active; u = inconclusive; x = not tested or not shown; [ ] = dose if it differs, or a comment. Unless noted, calls come from the whole dose curve; as a rule, active = well fitted curve in the direction sought with a large enough effect; inconclusive = small, poorly fitted or top-dose-only effect, or another doubt; inactive = no such curve, though single readings can be large; an effect the other way counts as inactive or inconclusive. Unless noted, % is set by controls: 0 for no effect and ±100 for the full control effect.

SMILES	HPGD block	ALOX12 inhib	ALDH1A1 inh	NPSR antagonist	IMPase Li cell	IMPase inh
COc1ccc(-c2cc(-c3ccccc3)nc(SCC(=O)Nc3nccs3)c2C#N)cc1	x	3%	u	u	x	-5
CCOCCCn1c(SCC(=O)Nc2cc(C(C)(C)C)nn2-c2ccccc2)nc2ccccc2c1=O	-3%	3%	-6%	u	9%	6
CC(C)C[C@@H](C=O)NC(=O)[C@H](CC(C)C)NC(=O)[C@H](CC(C)C)NC(=O)OCc1ccccc1	x	x	14µM*	x	7%	x
CC(C)(C)c1nnc(NC(=O)c2cccs2)s1	x	x	3%	-3%	5%	x
COc1ccccc1-c1cc(C(=O)Nc2ccc(F)cc2F)no1	u	-3%	u	u	8.9µM*	u
COc1ccc(NC2=C(c3ccc(OC)cc3)C(=O)c3ccccc32)cc1	-8%	-1%	14%	5%	7%	x
Fc1ccc(C2c3[nH]c4ccccc4c3CCN2Cc2cccn2-c2ncccn2)cc1 (centres undefined)	x	x	10µM*	6%	7%	x
CC(C)OC(=O)CSc1nnc(-c2cnccn2)n1-c1ccc(Cl)cc1	-20%	0%	10µM*	-17%[46.1 µM]	0%[38.3 µM]	4
CC(Cl)C(=O)NN=C(c1ccccc1)c1ccccc1 (centres undefined)	x	x	1µM*	-11%	0%	x
CCC(Sc1n[nH]c(=O)[nH]c1=O)C(=O)OCc1ccccc1 (centres undefined)	u	-4%	u	-8%[46.1 µM]	13%[38.3 µM]	-6
Cc1ccc(/C=C/C(=O)Nc2cc(=O)n(C)c(=O)n2C)o1	-11%	-1%	22µM*	-14%	6%	x
Cc1ccc(C(NC(=O)N2CC(C)OC(C)C2)C(Cl)Cl)cc1F (centres undefined)	-7%	-2%	10µM*	-7%	13%	2
CC(C)CC(=O)N1CCN(Cc2ccccc2[N+](=O)[O-])CC1	x	x	0.089µM*	2%	10%	x
O=C(Cc1ccc2c(c1)CCCC2)Nc1ccc2ccccc2c1	u	-1%	22µM*	-11%	12%	x
Cn1c(SCc2n[nH]c(=S)o2)nnc1-c1ccccc1	-7%	1%	0%	13%	-6%	x
CC(=O)c1ccc(NC(=O)c2cnn3ccccc23)cc1	u	-1%	13µM*	-5%[46.1 µM]	0%[38.3 µM]	-7
O=C(Cc1ccc(-n2cccc2)cc1)NCc1cccs1	x	-7%	-3%	10%[46.1 µM]	x	-5
O=C(O)C(C(=O)/C=C/c1ccco1)=C1SCCS1	-21%	-22%	13µM*	6%[46.1 µM]	4%[38.3 µM]	1
Cc1ccccc1C(=O)Nc1cccc(-c2ccc3nncn3n2)c1	x	x	14µM*	-27%	2%	x
CCC1(C(=O)OC)NC(c2ccco2)C2C(=O)N(c3ccccc3)C(=O)C21 (centres undefined)	-5%	-11%	u	2%[7.67 µM]	-14%[38.3 µM]	7
COC(=O)Nc1nc2ccc(C(=O)c3ccccc3)cc2[nH]1	-12%	-3%	21%	x	u	8[20.6 µM]
O=C1CCc2cc(S(=O)(=O)N3CCC(C(=O)NC4CCCCCCC4)CC3)ccc2N1	-4%	3%	u	-25%[46.1 µM]	u	1
C=CCn1c(SCc2nc3sc(C(=O)O)c(C)c3c(=O)[nH]2)nnc1-c1ccccc1	x	x	u	8%	3%	x
CCOc1ccccc1CNc1ccc(O)cc1	x	x	u	-4%	9%	x
COc1ccccc1/C=N/n1cnnc1	u	5%	u	-6%[46.1 µM]	19%[38.3 µM]	5
Cn1c(SCC(=O)NCC2CCCO2)nnc1-c1c[nH]c2ccccc12 (centres undefined)	-7%	1%	8%	-1%[46.1 µM]	4%[38.3 µM]	2
CCCN1C(=O)/C(=C/c2ccc(OCC(=O)OCC)cc2)NC1=S	x	x	1µM*	-31%	7%	x
O=C(O)C12CC3CC(C1)CC(n1ncc(NCc4ccco4)c(Cl)c1=O)(C3)C2	x	x	x	14%	x	x
Fc1ccccc1CSc1nc2ccccc2[nH]1	20µM*	4%	13µM*	-2%[46.1 µM]	28%[38.3 µM]	3
